Data from the supplement of paper PMC11732987, “Enantioselective OTUD7B fragment discovery through chemoproteomics screening and high-throughput optimisation” (Communications Chemistry, 2025).

How the values were obtained:
Assay in all cases: log2 ratio of Biotin-Ahx-Ub-VS probe labelling (fragment/DMSO); higher = less target engagement (more negative = stronger competition), active = hit call of the paper (q ≤ 0.05, log2 ratio ≤ -1)
Details in all cases: compound concentration: 200 uM; treatment time: 3 h
UniProt O00507 = target: UniProt O00507
Sequence of UniProt O00507 (O00507 whole entry, the tested form may be a part): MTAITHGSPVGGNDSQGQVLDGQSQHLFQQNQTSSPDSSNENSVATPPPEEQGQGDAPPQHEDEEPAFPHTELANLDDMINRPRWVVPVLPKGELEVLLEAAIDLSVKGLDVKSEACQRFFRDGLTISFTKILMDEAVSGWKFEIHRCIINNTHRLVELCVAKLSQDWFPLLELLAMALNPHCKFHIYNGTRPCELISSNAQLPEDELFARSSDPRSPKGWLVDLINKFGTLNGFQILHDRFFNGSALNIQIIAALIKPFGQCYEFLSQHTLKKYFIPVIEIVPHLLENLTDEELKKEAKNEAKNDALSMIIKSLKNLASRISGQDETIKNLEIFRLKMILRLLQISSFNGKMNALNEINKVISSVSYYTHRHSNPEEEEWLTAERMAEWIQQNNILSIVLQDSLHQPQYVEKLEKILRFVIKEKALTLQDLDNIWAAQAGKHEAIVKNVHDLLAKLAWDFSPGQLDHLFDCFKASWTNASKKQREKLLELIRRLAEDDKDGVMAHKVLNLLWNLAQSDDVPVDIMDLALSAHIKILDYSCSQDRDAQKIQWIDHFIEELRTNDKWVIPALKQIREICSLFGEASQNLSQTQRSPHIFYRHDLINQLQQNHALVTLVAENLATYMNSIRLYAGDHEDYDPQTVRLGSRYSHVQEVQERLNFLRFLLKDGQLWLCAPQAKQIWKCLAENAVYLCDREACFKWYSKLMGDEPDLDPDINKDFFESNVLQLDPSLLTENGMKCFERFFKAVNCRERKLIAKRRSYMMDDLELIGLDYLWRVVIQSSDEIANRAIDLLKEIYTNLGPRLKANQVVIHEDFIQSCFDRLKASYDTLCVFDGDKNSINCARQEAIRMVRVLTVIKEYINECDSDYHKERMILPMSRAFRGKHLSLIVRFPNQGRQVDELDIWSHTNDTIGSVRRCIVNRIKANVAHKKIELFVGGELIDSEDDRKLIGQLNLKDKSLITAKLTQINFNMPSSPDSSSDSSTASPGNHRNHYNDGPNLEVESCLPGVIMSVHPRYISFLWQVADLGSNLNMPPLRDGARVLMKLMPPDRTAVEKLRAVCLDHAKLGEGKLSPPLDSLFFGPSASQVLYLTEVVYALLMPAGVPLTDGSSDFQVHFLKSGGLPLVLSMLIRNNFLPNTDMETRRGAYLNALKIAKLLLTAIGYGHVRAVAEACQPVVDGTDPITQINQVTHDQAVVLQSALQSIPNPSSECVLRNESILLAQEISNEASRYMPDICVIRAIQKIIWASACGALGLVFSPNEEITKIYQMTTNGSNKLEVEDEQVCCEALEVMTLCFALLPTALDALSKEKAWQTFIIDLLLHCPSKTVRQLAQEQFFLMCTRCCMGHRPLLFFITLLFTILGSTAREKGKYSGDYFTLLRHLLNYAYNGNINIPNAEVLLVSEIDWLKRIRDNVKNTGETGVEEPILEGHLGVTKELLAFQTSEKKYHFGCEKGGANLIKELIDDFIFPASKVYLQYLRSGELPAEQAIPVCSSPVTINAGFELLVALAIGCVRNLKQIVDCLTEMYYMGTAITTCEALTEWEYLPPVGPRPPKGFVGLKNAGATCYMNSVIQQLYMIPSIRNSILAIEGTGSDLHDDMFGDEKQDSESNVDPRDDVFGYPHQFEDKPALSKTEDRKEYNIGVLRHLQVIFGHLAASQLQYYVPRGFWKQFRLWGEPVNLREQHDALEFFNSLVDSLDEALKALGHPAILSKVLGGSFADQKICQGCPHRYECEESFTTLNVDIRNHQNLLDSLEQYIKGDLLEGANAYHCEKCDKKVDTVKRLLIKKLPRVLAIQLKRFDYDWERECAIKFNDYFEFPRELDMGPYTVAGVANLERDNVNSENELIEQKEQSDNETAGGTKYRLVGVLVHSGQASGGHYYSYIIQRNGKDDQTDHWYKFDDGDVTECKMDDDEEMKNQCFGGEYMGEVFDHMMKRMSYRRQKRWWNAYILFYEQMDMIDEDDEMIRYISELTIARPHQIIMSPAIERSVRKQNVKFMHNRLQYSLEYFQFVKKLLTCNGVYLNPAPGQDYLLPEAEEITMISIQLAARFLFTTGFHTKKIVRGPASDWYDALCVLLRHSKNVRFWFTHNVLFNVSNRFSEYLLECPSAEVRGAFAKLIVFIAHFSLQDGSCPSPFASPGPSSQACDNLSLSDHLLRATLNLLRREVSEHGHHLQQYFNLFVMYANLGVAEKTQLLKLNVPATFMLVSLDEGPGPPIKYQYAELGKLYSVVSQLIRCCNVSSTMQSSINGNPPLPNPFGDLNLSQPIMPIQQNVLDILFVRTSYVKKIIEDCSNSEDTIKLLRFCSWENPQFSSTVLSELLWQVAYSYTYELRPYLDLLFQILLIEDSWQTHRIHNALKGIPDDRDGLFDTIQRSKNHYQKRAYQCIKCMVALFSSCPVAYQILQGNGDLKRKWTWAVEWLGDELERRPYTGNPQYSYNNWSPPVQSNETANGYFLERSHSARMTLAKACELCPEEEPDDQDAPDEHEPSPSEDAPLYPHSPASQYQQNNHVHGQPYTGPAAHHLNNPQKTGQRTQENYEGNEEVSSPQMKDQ
Summary of the method: (§1)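 Triplicate samples of HEK293T lysate, 495 µg each, received fragment at 200 µM or vehicle for 3 h, followed by Biotin-Ahx-Ub-VS (0.5 µM final) for 1 h. After NeutrAvidin enrichment of labelled DUBs and LysC/trypsin digestion, peptides were run by diaPASEF LC-MS/MS. The values are average log2 fragment/vehicle ratios from global-median-normalised Spectronaut label-free quantities, tested by unpaired t-test on proteins having ≥2 unique peptides.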

UniProt P51784 = target: UniProt P51784
Sequence of UniProt P51784 (P51784 whole entry): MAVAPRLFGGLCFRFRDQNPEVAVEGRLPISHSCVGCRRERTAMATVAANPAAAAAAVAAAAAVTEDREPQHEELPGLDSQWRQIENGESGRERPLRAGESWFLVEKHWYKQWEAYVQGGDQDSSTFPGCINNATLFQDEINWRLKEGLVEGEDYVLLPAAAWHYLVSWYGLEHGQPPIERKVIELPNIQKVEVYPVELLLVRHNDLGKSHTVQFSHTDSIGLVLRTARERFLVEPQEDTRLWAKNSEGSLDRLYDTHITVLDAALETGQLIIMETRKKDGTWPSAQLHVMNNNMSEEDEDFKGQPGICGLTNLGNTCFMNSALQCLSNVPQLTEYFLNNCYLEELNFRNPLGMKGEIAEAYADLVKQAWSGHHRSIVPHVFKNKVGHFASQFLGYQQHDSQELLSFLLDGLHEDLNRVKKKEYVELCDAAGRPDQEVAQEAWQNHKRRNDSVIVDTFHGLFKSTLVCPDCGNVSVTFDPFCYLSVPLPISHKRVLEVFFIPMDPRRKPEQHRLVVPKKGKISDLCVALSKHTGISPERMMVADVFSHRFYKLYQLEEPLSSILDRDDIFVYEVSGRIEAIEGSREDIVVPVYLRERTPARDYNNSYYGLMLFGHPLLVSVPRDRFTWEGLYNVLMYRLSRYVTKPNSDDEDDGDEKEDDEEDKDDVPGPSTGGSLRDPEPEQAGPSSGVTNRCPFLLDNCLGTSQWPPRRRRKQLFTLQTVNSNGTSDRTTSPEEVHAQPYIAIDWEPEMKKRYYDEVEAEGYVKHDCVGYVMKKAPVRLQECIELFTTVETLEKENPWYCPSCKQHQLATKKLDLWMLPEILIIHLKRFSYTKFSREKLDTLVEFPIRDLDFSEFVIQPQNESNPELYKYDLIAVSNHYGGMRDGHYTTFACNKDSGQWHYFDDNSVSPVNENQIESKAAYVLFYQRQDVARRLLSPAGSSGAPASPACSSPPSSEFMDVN
Summary of the method: as §1

UniProt Q5T2D3 = target: T1, UniProt Q5T2D3
T1 sequence (whole entry): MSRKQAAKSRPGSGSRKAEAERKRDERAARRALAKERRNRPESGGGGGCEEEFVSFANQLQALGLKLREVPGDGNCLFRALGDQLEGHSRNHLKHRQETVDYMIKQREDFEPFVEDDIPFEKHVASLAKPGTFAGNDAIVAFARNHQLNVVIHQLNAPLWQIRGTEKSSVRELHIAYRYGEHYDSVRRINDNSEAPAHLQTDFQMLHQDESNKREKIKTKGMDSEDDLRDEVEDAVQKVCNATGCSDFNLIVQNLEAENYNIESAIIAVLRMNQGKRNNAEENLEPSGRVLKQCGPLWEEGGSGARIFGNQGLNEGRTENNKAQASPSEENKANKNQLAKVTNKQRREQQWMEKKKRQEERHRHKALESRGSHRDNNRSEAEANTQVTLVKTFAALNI
Summary of the method: as §1

UniProt Q8TE49 = target: T2, UniProt Q8TE49
T2 sequence (whole entry): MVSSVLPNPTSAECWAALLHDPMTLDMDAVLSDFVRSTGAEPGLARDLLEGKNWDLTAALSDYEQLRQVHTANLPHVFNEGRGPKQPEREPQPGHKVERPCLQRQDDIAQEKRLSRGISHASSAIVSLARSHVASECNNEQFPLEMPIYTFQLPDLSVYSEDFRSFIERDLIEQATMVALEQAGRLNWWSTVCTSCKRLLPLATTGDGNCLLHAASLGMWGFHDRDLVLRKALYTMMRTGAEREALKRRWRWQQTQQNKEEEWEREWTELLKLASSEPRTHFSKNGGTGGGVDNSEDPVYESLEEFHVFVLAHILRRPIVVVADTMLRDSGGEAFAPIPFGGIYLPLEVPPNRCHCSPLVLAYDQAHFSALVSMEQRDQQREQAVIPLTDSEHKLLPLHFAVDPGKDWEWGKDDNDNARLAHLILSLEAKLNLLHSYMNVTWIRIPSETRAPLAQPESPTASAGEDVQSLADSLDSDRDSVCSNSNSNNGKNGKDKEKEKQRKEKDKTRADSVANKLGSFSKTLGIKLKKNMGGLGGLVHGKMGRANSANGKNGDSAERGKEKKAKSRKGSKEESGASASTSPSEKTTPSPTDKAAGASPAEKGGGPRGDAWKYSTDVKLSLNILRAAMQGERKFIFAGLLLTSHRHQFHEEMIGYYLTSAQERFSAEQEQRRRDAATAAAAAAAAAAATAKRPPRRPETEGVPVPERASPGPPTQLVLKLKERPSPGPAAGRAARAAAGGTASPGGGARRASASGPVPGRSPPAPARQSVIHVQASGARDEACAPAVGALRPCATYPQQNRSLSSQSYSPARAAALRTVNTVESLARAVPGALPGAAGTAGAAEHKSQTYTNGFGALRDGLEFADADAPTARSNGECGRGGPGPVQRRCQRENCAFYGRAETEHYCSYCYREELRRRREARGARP
Summary of the method: as §1

UniProt Q9P2H5 = target: T3, UniProt Q9P2H5
T3 sequence (whole entry): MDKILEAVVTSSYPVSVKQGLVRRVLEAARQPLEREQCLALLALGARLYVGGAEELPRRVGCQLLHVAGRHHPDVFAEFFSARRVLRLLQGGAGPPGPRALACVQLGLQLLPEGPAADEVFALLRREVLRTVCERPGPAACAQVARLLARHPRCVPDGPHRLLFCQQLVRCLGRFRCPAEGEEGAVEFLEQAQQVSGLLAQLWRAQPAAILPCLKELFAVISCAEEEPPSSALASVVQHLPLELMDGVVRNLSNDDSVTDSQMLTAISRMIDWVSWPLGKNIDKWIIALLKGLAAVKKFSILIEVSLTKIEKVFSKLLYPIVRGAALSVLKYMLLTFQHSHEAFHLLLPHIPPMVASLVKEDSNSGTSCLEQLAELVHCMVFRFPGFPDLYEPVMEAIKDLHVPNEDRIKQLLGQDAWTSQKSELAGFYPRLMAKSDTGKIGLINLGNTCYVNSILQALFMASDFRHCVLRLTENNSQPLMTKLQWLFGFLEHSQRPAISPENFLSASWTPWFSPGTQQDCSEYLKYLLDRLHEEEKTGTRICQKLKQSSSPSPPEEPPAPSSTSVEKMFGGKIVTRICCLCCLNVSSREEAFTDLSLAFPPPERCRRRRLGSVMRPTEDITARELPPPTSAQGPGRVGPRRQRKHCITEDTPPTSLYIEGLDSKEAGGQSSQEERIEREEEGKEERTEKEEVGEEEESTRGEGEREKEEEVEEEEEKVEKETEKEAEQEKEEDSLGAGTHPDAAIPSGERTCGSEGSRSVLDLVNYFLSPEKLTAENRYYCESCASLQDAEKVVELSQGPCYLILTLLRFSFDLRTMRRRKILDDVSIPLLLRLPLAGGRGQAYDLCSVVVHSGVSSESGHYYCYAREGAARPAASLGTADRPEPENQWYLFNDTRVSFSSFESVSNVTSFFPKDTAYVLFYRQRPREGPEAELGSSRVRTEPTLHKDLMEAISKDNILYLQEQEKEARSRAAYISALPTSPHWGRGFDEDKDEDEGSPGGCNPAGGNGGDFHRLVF
Summary of the method: as §1

UniProt Q9UGI0 = target: T4, UniProt Q9UGI0
T4 sequence (whole entry): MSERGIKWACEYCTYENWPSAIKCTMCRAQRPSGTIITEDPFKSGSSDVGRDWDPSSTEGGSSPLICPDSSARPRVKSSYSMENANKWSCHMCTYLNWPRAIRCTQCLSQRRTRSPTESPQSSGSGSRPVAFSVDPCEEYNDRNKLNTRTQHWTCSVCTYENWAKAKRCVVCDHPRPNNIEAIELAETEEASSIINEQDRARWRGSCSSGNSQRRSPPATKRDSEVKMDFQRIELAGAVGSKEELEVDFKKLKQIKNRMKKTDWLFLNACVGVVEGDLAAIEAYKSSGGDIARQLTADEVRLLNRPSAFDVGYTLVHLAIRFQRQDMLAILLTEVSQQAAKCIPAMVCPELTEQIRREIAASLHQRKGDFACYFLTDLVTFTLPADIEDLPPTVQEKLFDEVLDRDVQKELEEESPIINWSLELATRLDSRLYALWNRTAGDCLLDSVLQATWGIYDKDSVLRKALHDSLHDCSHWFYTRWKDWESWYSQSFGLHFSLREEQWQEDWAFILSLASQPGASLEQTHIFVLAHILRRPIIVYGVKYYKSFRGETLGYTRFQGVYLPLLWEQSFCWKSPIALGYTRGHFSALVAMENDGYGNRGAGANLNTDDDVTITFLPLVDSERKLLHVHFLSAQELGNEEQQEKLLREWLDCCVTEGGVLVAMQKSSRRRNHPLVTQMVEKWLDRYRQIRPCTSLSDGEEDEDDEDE
Summary of the method: as §1

YOD1 = target: T5, YOD1 (UniProt Q5VVQ6)
T5 sequence (whole entry): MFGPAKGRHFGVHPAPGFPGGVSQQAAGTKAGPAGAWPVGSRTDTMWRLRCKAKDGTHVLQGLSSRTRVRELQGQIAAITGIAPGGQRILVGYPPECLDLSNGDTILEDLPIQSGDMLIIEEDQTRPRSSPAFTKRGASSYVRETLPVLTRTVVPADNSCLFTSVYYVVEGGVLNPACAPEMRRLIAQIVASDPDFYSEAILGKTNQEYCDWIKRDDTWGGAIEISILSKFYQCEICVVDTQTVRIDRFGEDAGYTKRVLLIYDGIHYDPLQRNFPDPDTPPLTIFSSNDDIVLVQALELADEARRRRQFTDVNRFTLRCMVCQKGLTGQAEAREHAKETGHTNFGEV
Summary of the method: as §1

Measured: log2 ratio of Biotin-Ahx-Ub-VS probe labelling

CC(NC(=O)CCl)c1cccc2ccccc12 (stereo not given)
inactive: UniProt O00507 0.0439 | UniProt P51784 -0.0702 | UniProt Q5T2D3 -0.196 | UniProt Q9P2H5 -0.463 | UniProt Q9UGI0 -0.905 | YOD1 0.0311
active: UniProt Q8TE49 -1.06

O=C(CCl)N[C@H]1CCS(=O)(=O)c2ccccc21
inactive: UniProt O00507 -0.141 | UniProt P51784 -0.134 | UniProt Q5T2D3 -0.0599 | UniProt Q8TE49 -0.609 | UniProt Q9P2H5 -0.0511 | UniProt Q9UGI0 -0.158 | YOD1 0.0852

O=C(CCl)N1CCOCCC1c1ccccc1 (stereo not given)
inactive: UniProt O00507 -0.114 | UniProt P51784 0.0584 | UniProt Q5T2D3 -0.173 | UniProt Q8TE49 -0.54 | UniProt Q9P2H5 -0.305 | UniProt Q9UGI0 -0.25 | YOD1 0.199

NC(=O)C(Cc1ccccc1)NC(=O)CCl (stereo not given)
inactive: UniProt O00507 0.191 | UniProt P51784 -0.0194 | UniProt Q5T2D3 -0.105 | UniProt Q8TE49 -0.102 | UniProt Q9P2H5 -0.193 | UniProt Q9UGI0 -0.398 | YOD1 0.0228

Cl.O=C(CCl)N1CCn2cncc2C1
inactive: UniProt O00507 -0.138 | UniProt P51784 -0.251 | UniProt Q5T2D3 -0.246 | UniProt Q8TE49 -0.433 | UniProt Q9P2H5 -0.128 | UniProt Q9UGI0 -0.182 | YOD1 -0.133

Cc1cccc2nc(CCNC(=O)CCl)cn12.Cl
inactive: UniProt O00507 -0.595 | UniProt P51784 -0.113 | UniProt Q5T2D3 -0.351 | UniProt Q8TE49 -0.764 | UniProt Q9P2H5 -0.327 | UniProt Q9UGI0 -0.846 | YOD1 -0.336

CCN(C(=O)CCl)C1CCCCC1
inactive: UniProt O00507 0.476 | UniProt P51784 0.0309 | UniProt Q5T2D3 -0.00741 | UniProt Q8TE49 -0.32 | UniProt Q9P2H5 -0.0524 | UniProt Q9UGI0 0.069 | YOD1 0.333

Cl.O=C(CCl)NCc1ccnc(Oc2ccccc2F)c1
inactive: UniProt O00507 -0.125 | UniProt P51784 0.0358 | UniProt Q5T2D3 -0.167 | UniProt Q8TE49 -0.406 | UniProt Q9P2H5 -0.188 | UniProt Q9UGI0 -0.246 | YOD1 -0.103

COc1ccc(Cl)cc1NC(=O)CCl
inactive: UniProt O00507 -0.985 | UniProt P51784 -0.276 | UniProt Q5T2D3 -0.485 | UniProt Q8TE49 -0.837 | UniProt Q9P2H5 -0.335 | UniProt Q9UGI0 -0.741 | YOD1 -0.669

Cc1cccc(C)c1NC(=O)CCl
inactive: UniProt O00507 -0.138 | UniProt P51784 -0.081 | UniProt Q5T2D3 -0.377 | UniProt Q8TE49 -0.358 | UniProt Q9P2H5 -0.0602 | UniProt Q9UGI0 -0.323 | YOD1 -0.344
